Screening results deposited in PubChem by NMMLSC.
Avidin fluor: avidin bead compound fluorescence profile; AID 1775; 0.38% of 220,000 active; fluorescence (KMESF) at 10 µM; Avidin beads, compound fluorescence 488/530 nm, flow cytometry; active compounds read high; in the data active = fluorescence above about 47
RGS8-Gao reg: human RGS8-Galphao interaction regulation | AID 1423 | multiplexed bead flow cytometry, RGS8-Galphao binding; actives lie on both sides | 0.34% of 220,000 active | response (percent of control binding), % at 10 µM; in the data active = response below about 60% or above about 140%; inactive = in between;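 note: Galphao activated as the GDP aluminium fluoride complex binding bead-coupled RGS8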
Target sequence (P09471 whole entry, looked up): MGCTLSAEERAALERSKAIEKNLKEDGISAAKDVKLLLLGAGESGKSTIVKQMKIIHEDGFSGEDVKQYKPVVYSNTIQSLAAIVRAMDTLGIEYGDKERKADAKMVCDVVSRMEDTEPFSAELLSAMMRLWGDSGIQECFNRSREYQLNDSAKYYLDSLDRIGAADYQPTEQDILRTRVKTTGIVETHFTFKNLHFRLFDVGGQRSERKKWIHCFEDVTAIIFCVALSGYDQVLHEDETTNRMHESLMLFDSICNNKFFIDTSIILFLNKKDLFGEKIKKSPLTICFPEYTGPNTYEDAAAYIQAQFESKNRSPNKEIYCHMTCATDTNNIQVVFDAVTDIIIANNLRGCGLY
RGS16-Gao: RGS16-Galphao interaction regulator (human); bead-based flow cytometry RGS16-Galphao binding, fluorescence; actives lie on both sides; binding response (% of control), % at 10 µM; 0.38% of 220,000 active; AID 1441;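 note: Galphao activated by GDP with aluminum fluoride before binding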
Target sequence (O15492 whole entry, looked up): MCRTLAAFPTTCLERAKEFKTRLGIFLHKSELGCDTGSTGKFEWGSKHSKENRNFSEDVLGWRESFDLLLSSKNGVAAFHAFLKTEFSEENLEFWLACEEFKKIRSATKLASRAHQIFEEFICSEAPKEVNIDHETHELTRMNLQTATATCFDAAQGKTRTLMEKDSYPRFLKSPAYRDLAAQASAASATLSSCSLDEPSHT
Target sequence (P09471 whole entry, looked up): as the sequence (P09471 whole entry, looked up) above
RGS4-Gao reg: human RGS4-Galphao interaction regulation | P09471 | Multiplexed bead flow cytometry, RGS4-Galphao binding; actives lie on both sides | binding response (% of control), % at 10 µM | 0.33% of 220,000 active; in the data active = binding response below about 49% or above about 150%; inactive = in between;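 note: fluorescent Galphao activated with aluminum fluoride binding bead-coupled RGS4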
GSH fluor: compound fluoresces at 488/530 nm on GSH beads. fluorescence (KMESF) at 10 µM. GSH beads flow cytometry, compound fluorescence 488/530 nm; active compounds read high. 0.25% of 190,000 active. AID 1776; in the data active = fluorescence above about 89;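 note: glutathione beads carrying GST-tagged Bcl family fusion proteins plus one bare bead set; values are compound well signal with DMSO vehicle wells as background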
RGS7-Gao reg: modulates binding of RGS7 to human Galphao; P09471; Multiplexed bead flow cytometry; actives lie on both sides; binding response (% of control), % at 10 µM; 0.35% of 220,000 active; AID 1439; in the data active = binding response below about 49% or above about 150%; inconclusive = no clear call, values can overlap the other calls; inactive = in between;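 note: fluorescent Galphao held in activated GDP-AlF4 state binding bead-coupled RGS7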
RGS4-Gao HTS: regulators of human RGS4-Galphao interaction; multiplexed bead flow cytometry, RGS–Galpha-o binding; shares compounds with RGS16-Gao; AID 1504; RGS4–Galpha-o binding response, % at 10 µM; 99% of 1,600 active;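 note: fluorescently labeled Galpha-o bound to GDP with aluminium fluoride binding biotinylated RGS beads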
Biotin-avidin: interferes with biotinylated probe binding to avidin beads. shares compounds with RGS16-Gao. streptavidin beads, fluorescein-biotin binding, flow cytometry. inhibition, % at 10 µM. 1,700 tested, under 10 active;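 active = inhibition above 50%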;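 note: median green fluorescence of gated singlet beads compared with DMSO control wells; 0% = DMSO wells and 100% = complete loss of bead fluorescence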
RGS8-Gao confirm: RGS8-Galphao interaction regulation, single point confirmation. bead-based flow cytometry RGS8-Galphao binding, fluorescence; actives lie on both sides. AID 1836. shares compounds with RGS16-Gao. binding response (% of control), % at 10 µM. 3% of 1,700 active; in the data active = binding response below about 72% or above about 130%; inactive = in between;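 note: Galphao activated as GDP AlF4 complex before binding bead RGS8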
RGS7-Gao confirm: confirmation of regulators of human RGS7-Galphao interaction; bead-based flow cytometry RGS7-Galphao binding; actives lie on both sides; shares compounds with RGS16-Gao; response (percent of control binding), % at 10 µM; 7.8% of 1,700 active; in the data active = response below about 75% or above about 130%; inactive = in between;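 note: fluorescent Galphao activated with GDP and aluminum fluoride binding bead-coupled RGS7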
RGS16-Gao conf: confirmation of regulators of human RGS16-Galphao interaction; shares compounds with RGS16-Gao; bead-based flow cytometry, RGS16-Galphao binding; actives lie on both sides; response (% of control binding), % at 10 µM; 4% of 1,700 active; AID 1838; in the data active = response below about 74% or above about 130%; inactive = in between;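 note: Galphao activated as the GDP aluminium fluoride complex binding bead-coupled RGS16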
RGS4-Gao confirm: RGS4-Galphao interaction regulation, single point confirmation. binding response (% of control), % at 10 µM. shares compounds with RGS16-Gao. AID 1840. 4% of 1,700 active. RGS4-Galphao binding, multiplexed bead flow cytometry; actives lie on both sides; in the data active = binding response below about 74% or above about 130%; inactive = in between
RGS19-Gao single: RGS19-Galphao interaction regulation, single point confirmation | shares compounds with RGS16-Gao | bead-based flow cytometry RGS19-Galphao binding; actives lie on both sides | response (percent of control binding), % at 10 µM | 5% of 1,700 active | AID 1841; in the data active = response below about 50% or above about 160%; inactive = in between;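 note: 100% = no compound control and 0% = blank background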
* hit, by the source's call; i = inactive; ? = inconclusive; . = no result shown; [ ] = dose if it differs, or a comment. Sampled rows, rich in hits. Any-hit rate of the full collection: about 1.2%. Unless noted, the rule behind the calls is not given here.

SMILES	Avidin fluor	RGS8-Gao reg	RGS16-Gao	RGS4-Gao reg	GSH fluor	RGS7-Gao reg	RGS4-Gao HTS	Biotin-avidin	RGS8-Gao confirm	RGS7-Gao confirm	RGS16-Gao conf	RGS4-Gao confirm	RGS19-Gao single
COc1ccc(C[C@H]2CN3C(=NC[C@@H]3C(C)C)N2CCNC(=O)CCC2CCCCC2)cc1	-1	19.6*	13.7*	26.9*	21	10.0*	.	0.1	103.3	135.8*[activator]	115.7	126.0*[activator]	133.5
CC(=O)Nc1ccc(NC(=S)Nc2ccccc2)cc1	.	.	.	.	17	.	.	1.6	102.6	108.6	102.7	105.7	103.8
CCOCC(=O)Nc1cc(C(=O)OC)cc(C(=O)OC)c1	2	127.6	203.4*[activator]	110.2	6	103.7	110.2*	-0.3	107.3	102.2	111.2	101.8	107.6
COC(=O)Cc1[nH]c(=S)[nH]c1C(=O)OC	9	103.1	100.4	108.9	.	?	.	.	.	.	.	.	.
O=C(CSc1nnc(-c2ccncc2)o1)Nc1ccccc1Cl	130*	114.6	249.9*[activator]	132.6	28	215.1*[activator]	132.6*	-0.8	99.6	101.7	100.7	101.2	100.5
C#Cc1ccc([C@@H]2C=C(C(=O)Nc3ccccc3)O[C@H](OCC)[C@H]2CCCO)cc1	0	17.5*	10.9*	21.9*	18	11.5*	.	1.0	105.0	101.2	105.3	99.9	100.3
CCOC(=O)CC1COCCN1Cc1cn[nH]c1-c1cc(OC)c(OC)c(OC)c1 (configuration not stated)	8	101.2	103.9	104.5	.	?	.	.	.	.	.	.	.
COc1ccc(C(CCNCc2ccc(OC(C)C)cc2)C(C)C)cc1 (configuration not stated)	-2	8.9*	-5.3*	-9.6*	.	?	.	0.5	101.8	90.2	94.2	93.8	77.4
C/C(=N\NC(=O)c1cc(C(C)C)[nH]n1)c1ccco1	3	125.8	190.4*[activator]	101.9	7	105.9	101.9*	1.6	101.0	101.8	100.6	99.8	107.8
COC(=O)c1c(-c2c(Cl)cccc2Cl)noc1C(=O)NN	3	97.9	95.7	94.4	.	?	.	.	.	.	.	.	.
Cc1cc(C)c(C#N)c(SCCS(=O)(=O)c2ccc(C(C)(C)C)cc2)n1	.	.	.	.	30	.	.	3.0	100.4	96.9	98.0	97.1	92.5
CS(=O)(=O)c1nc2ccccc2n1Cc1ccccc1	.	.	.	.	13	.	.	-0.1	99.8	103.1	99.2	104.3	107.7
COCc1nnc(NC(=O)c2ccc(NC(C)=O)cc2)s1	3	63.9	50.2	45.9*	67	53.2	.	-2.3	103.7	100.3	108.0	100.3	81.3
Cc1c(O)ccc(-c2n[nH]c(C(=O)O)c2-c2nc3ccccc3s2)c1O	8	96.9	96.7	95.8	.	?	.	.	.	.	.	.	.
O=c1cc(CSc2nnc(COc3ccccc3)n2-c2ccccc2)c2ccccc2[nH]1	-2	103.7	27.6	-75.7*	14	-15.3*	.	-2.2	100.1	90.7	98.6	95.6	90.6
Cc1ccc(C(C(=O)NC2CCCC2)N(Cc2cccnc2)C(=O)c2snc(C(N)=O)c2N)o1 (configuration not stated)	28	93.7	88.0	103.9	13	102.7	.	.	.	.	.	.	.
COc1cccc(CNC(=O)CCC2CCCN(C(=O)c3ccc(OC)o3)C2)c1 (configuration not stated)	8	98.9	98.0	94.6	9	96.0	.	.	.	.	.	.	.
COc1ccc2cc(S(=O)(=O)N3CCOCC3)ccc2c1	37	98.5	101.3	102.5	16	101.3	.	.	.	.	.	.	.
Cc1ccc(C(C)C)c(OC/C(O)=C(\C#N)c2nc3ccccc3[nH]2)c1	11	102.6	97.2	102.1	.	?	.	.	.	.	.	.	.
O=C(O)[C@H]1Cc2ccccc2CN1S(=O)(=O)c1ccc(F)cc1	7	99.8	29.8	98.6	.	?	.	-1.9	109.9	122.6	109.5	114.9	119.5
COc1ccc(OC)c(NC(=O)Nc2nnc(N3CCC(C)CC3)s2)c1	3	58.4*	40.2	40.1*	13	42.7*	.	-0.1	109.4	108.2	117.6	105.7	107.9
COC(=O)c1ccccc1NC(=O)c1ccc2c(c1)OCCO2	15	131.3	231.4*[activator]	134.1	52	137.2	134.1*	1.0	98.5	94.2	97.1	100.0	86.7
CO/N=C/C(=N\Nc1ccc(OC)cc1)C(=O)c1ccc(F)cc1	5	44.7*	36.7	40.2*	15	34.9*	.	1.7	101.3	93.8	102.2	98.2	81.0
COc1ccc(-c2cc(-c3n[nH]c(=S)n3-c3ccccc3OC)[nH]n2)cc1	11	94.3	93.2	96.6	20	103.7	.	.	.	.	.	.	.
O=C(Cn1cncn1)N/N=C/c1cccc2ccccc12	3	79.2	45.2	92.3	21	98.8	.	.	.	.	.	.	.
SMILES	Avidin fluor	RGS8-Gao reg	RGS16-Gao	RGS4-Gao reg	GSH fluor	RGS7-Gao reg	RGS4-Gao HTS	Biotin-avidin	RGS8-Gao confirm	RGS7-Gao confirm	RGS16-Gao conf	RGS4-Gao confirm	RGS19-Gao single
CCN(CC)S(=O)(=O)c1cccc(N=Nc2c(O)c3ccccc3oc2=O)c1	9	97.1	101.4	103.0	.	?	.	.	.	.	.	.	.
O=C(CSc1nnc(-c2ccccc2)o1)Nc1ccccc1F	91*	101.0	107.5	111.2	22	172.8*[activator]	111.2*	3.0	99.0	94.6	95.1	94.8	73.7
CCCNC(=O)Cn1sc2nc(C)cc(C)c2c1=O	2	60.0	15.5*	78.2	.	?	78.2*	0.0	52.2*	69.5*	9.1*	73.3*	3.9*
CCS(=O)(=O)c1nc(S(=O)(=O)c2ccc(Cl)cc2)c(NCCOC)s1	3	104.0	101.5	101.4	11	103.0	.	.	.	.	.	.	.
N#Cc1c(N2CCCC2)ccc(Br)c1Cl	4	92.5	84.9	82.6	.	?	.	.	.	.	.	.	.
Cn1nnnc1SCC1=C(C(=O)O)N2C(=O)[C@@H](NC(=O)[C@H](O)c3ccccc3)[C@H]2SC1	.	.	.	.	16	.	.	.	.	.	.	.	.
COc1ccc(CCNCC(=O)Nc2ccccc2C(F)(F)F)cc1	12	101.2	102.3	102.6	14	?	.	.	.	.	.	.	.
COc1ccc(-c2nnc(SCC(=O)c3[nH]c(C)c(C(C)=O)c3C)o2)cc1	17	112.3	179.5*[activator]	175.1*[activator]	9	125.6	.	-0.5	98.2	96.1	93.8	90.4	102.6
Cc1ccc(-n2c(SCC(=O)NCc3ccco3)nc3c([nH]c4ccccc43)c2=O)cc1	-1	6.5*	-4.2*	-3.0*	17	-10.8*	.	0.7	111.2	118.8	110.6	113.1	106.0
